Only some compounds are listed: those with a hit (about 7.9% of all), similar ones and a draw of the others.
KB-V1 MDR tox – KB-V1 MDR subline cytotoxicity; KB-V1 MDR cells viability, CellTiter-Glo, 72 h; Potency, µM (series often up to 46.1 µM), hits mostly cytotoxic; 400,000 compounds, 3.4% hits; AID 1347076; further: on the % scale 0 is the no-effect control and ±100 the full control effect; nearly all actives have a fitted effect of over 60% in size
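Compound-treated KB-V1 multidrug-resistant cells, 72 h, 37 degrees C; viability by CellTiter-Glo. Fitted qHTS curves give the values.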
HT1080NT lethal – kills 2HG-producing HT-1080-NT fibrosarcoma cells. HT-1080-NT fibrosarcoma viability, CellTiter-Glo ATP luminescence, 48 h. Potency, µM (top dose mostly 46.1 µM), inactives show at the top dose activity, negative = less viability, usual class: cytotoxic. 360,000 compounds, 1.6% hits. AID 686970;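 further: NT is the 2HG producing partner of a matched IDH1 knockdown line; 0% = DMSO-treated cells and -100% = media-only wells without cells; nearly all actives have a fitted effect of over 55% in size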
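750 cells/well, RPMI + 5% FBS; 2 h settle, compound pin-transfer, 48 h at 37 degrees C. CellTiter-Glo 10 min RT, luminescence. Normalized to DMSO and media-only wells.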
HT1080 IDH1KD tx – kills HT-1080 cells with IDH1 knockdown; HT-1080 IDH1 knockdown viability, ATP luminescence, 48 h; Potency, µM (series often up to 46.1 µM), without a hit: at the top dose activity, negative = toxicity, actives largely listed as cytotoxic; 360,000 compounds, 2% hits;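 further: 0% = DMSO wells and -100% = cell-free medium wells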
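Knockdown cells (IDH1KD HT-1080) received compounds 2 h after plating at 750 cells/well and were kept 48 h at 37 °C in 5% FBS RPMI. A CellTiter-Glo luminescence read gave % activity for curve fitting.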
MCF10A rerep – inducers of DNA re-replication in MCF 10A breast cells; MCF 10A DNA re-replication, Hoechst nuclear intensity, 48 h; Potency, µM (titrated, usually from 46.1 µM), for the others: top-dose activity, positive = re-replication, most hits filed as activators; 350,000 compounds, 2.9% hits; AID 624296; further: % of control where 0% means no effect; nearly all actives have a fitted effect of over 50% in size
KB-3-1 tox – KB-3-1 parental cell cytotoxicity; KB-3-1 viability, CellTiter-Glo ATP luminescence, 72 h; 400,000 compounds, 1.4% hits; Potency, µM (titrated, usually from 46.1 µM), actives largely listed as cytotoxic; further: on the % scale 0 is the no-effect control and ±100 the full control effect; nearly all actives have a fitted effect of over 60% in size
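Cytotoxicity in the drug-sensitive parental line KB-3-1 was scored as loss of CellTiter-Glo luminescence following 72 h incubation with compound. Values come from curve fitting of normalized concentration-response data.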
SW480 rerep – inducers of DNA re-replication in SW480 colon cancer cells; SW480 DNA re-replication, Hoechst DNA content imaging, 48 h; Potency, µM (top dose mostly 46.1 µM), without a hit: top-dose re-replication activation, most hits filed as activators; 340,000 compounds, 1.8% hits; further: % of control where 0% means no effect; nearly all actives have a fitted effect of over 55% in size
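Compounds, transferred as 23 nL by pin tool, were incubated with cells for 48 hr; DNA content per nucleus was then quantified by Hoechst staining and fluorescence plate imaging.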
* marks the source's active call; other numbers are inactive results; i = inactive; ? = inconclusive; . = no result shown; ! = repeats disagree; [ ] = another dose, or the depositor's remark. The call rests on the fitted dose curve; in most records, active means well fitted curve in the direction sought with a large enough effect; inconclusive means small, poorly fitted or top-dose-only effect, or another doubt; inactive means no such curve, though single readings can be large; an effect the other way counts as inactive or inconclusive. Potency means the concentration at half of the fitted maximal effect.

SMILES | KB-V1 MDR tox | HT1080NT lethal | HT1080 IDH1KD tx | MCF10A rerep | KB-3-1 tox | SW480 rerep
Cc1onc(-c2ccccc2Cl)c1C(=O)N1CCC(C(N)=O)CC1 | i | 2.0% | 11.4% | 4.0% | i | 4.3%
O=C(CCCCCN1C(=O)CCC1=O)Nc1ccc(Cl)c(C(F)(F)F)c1 | 16.4µM* | -30.0% | ? | 2.6% | i | -1.0%
O=C(CSc1ncn[nH]1)Nc1ccccc1Sc1ccccc1 | 14.6µM* | -4.4% | ? | 19.6% | i | 0.2%
O=[N+]([O-])c1ccc(O)c(/C=N\N=C2c3ccccc3-c3ccccc32)c1 | 13µM* | -16.7% | -7.2% | ? | 8.2µM* | ?
O=C(O)c1ccccc1Nc1ccccc1C(=O)O | i | -9.5%[9.24 µM] | -13.5% | -2.7% | i | 11.8%
Cc1ccc(C)c(S(=O)(=O)Nc2ccc3[nH]c(=O)[nH]c3c2)c1 | i | 1.5% | -16.8% | -4.9% | i | -9.7%
CCCCCC[N+](C)(C)CCSSCC[N+](C)(C)CCCCCC | i | 11.3% | 1.2% | 5.5% | i | -4.1%
CCOC(=O)CSc1nnc(CSc2nc3sc4c(c3c(=O)[nH]2)CCC4)n1-c1ccccc1 | i | -0.3% | 8.4% | 2.9% | i | -2.1%
O=c1cc(N2CCCCC2)c(-c2ccccc2)nn1Cc1cccc(Cl)c1 | i | -0.1% | 9.9% | 20.6µM* | i | 5.6%
O=C(NC1(C(F)(F)F)C(=O)Nc2c1c(=O)[nH]c(=O)n2-c1ccc(F)cc1)c1ccccc1 (centres undefined) | ? | . | . | . | i | .
COc1ccc2c(c1)[C@H]1[C@H](CO2)[C@H](c2ccccc2)[C@]2(C)C(=O)Nc3ccccc3C(=O)N12 | ? | ? | ? | 29.1µM* | ? | ?
Cc1cc(C(=O)CSc2n[nH]c(N)n2)c(C)n1-c1ccc(F)cc1 | 16.4µM* | ? | -24.7% | 6.4% | ? | -2.4%
O=C1C(N2CCOCC2)=Cc2cccc3cccc1c23 | 16.4µM* | 9.9% | 0.3% | . | i | .
O=C(CN1CCN(C(=O)C2CC2)CC1)Nc1cc(C(F)(F)F)cc(C(F)(F)F)c1 | 20.6µM* | 0.2% | 0.7% | 4.5% | i | -1.6%
Cc1ccc(N2CCOCC2)c2c1C(=O)c1ccccc1C2=O | 14.6µM* | -23.0% | ? | ? | i | 9.0%
Cc1c(-c2nsc(NC(=O)c3cccs3)n2)nnn1-c1ccc(Cl)cc1 | i | . | . | . | i | .
COc1ccc(-c2cc(C(F)(F)F)n3nc(C(=O)N4CCN5CCCC5C4)cc3n2)cc1OC (centres undefined) | i | -1.0% | -5.9% | 11.6µM* | i | ?
CCOc1ccc(N2C(N)=NC(N)=NC2(C)C)cc1 | i | ? | 10.3µM* | 7.31µM* | ? | -4.6%
O=[N+]([O-])c1ccc(Cl)c(/C=N/NC(=S)Nc2ccccc2)c1 | i | ? | 4.47µM* | ? | i | 1.1%
O=C(CS(=O)(=O)c1cccc2nsnc12)N1CCN(c2ccccc2F)CC1 | i | . | . | . | i | .
Cc1ccc(C(=O)O/N=C(\N)c2ccccn2)c(Cl)c1 | ? | 16.4µM* | ? | 3.9% | ? | -5.2%
COc1cccc(NC(=O)c2sc3nc(C)c(C(=O)Nc4ccc(C)cc4C)c(-c4ccc(C)o4)c3c2N)c1 | i | . | . | . | i | .
COc1cc(Cl)c(NC(=O)CCS(=O)(=O)c2cc3c(cc2Cl)NC(=O)CO3)c(OC)c1 | i | . | . | . | i | .
COc1cccc(-n2ccnc2SCC(=O)Nc2nc3ccc(C)cc3s2)c1 | i | . | . | . | i | .
O=C(CSc1nnc(-c2ccncc2)n1Cc1ccccc1)NC1CCCc2ccccc21 (centres undefined) | 10.3µM* | 3.0% | 18.6% | ? | i | 2.4%
SMILES | KB-V1 MDR tox | HT1080NT lethal | HT1080 IDH1KD tx | MCF10A rerep | KB-3-1 tox | SW480 rerep
CCOc1ccc(C(=O)/C=C/c2cn(CN3CCN(C)CC3)c3ccccc23)cc1 | i | -28.0% | ? | 10.3µM* | i | ?
Nc1ccc2nc(SCc3ccccc3F)sc2c1 | i | -18.0% | -11.1% | 20.6µM* | i | 4.7%
Cc1ccccc1Cn1c(CN2CCCC(C)C2)nc2c1c(=O)n(C)c(=O)n2C (centres undefined) | i | . | . | . | i | .
O=C(Cc1c[nH]c2ccccc12)NCc1ccc(Cl)cc1 | i | 0.2% | 2.0% | ? | i | 1.9%
CC1(C(=O)Nc2ccc(Cl)c(Cl)c2)CCN1CCc1ccccc1 (centres undefined) | i | 28.9% | -0.8% | . | i | .
COc1cc2cncnc2cc1OCCCCC(N)=O | . | 0.3% | 18.3% | . | . | .
CCOC(=O)c1sc(Nc2nc(C)cc(OC)n2)nc1C | i | 15.6% | 6.1% | 10.4% | i | -6.1%
CCOc1ccc(CN2CCN(S(=O)(=O)c3ccc(Cl)cc3)CC2)cc1 | i | . | . | . | i | .
COc1ccc(NC(=O)CN(Cc2ccccc2)Cc2ccccc2)cc1S(N)(=O)=O | 20.6µM* | 1.5% | -1.6% | -5.2% | i | -100.3%
COc1ccc(CC(=O)Nc2ccccc2C(=O)N2CCOCC2)cc1OC | i | -0.7% | 11.4% | -10.6% | i | 0.581µM*
Fc1cccc(-c2cc3nc4c(c(N5CCOCC5)n3n2)CCCC4)c1 | 25.9µM* | 1.7% | 10.3% | -2.7% | i | -2.1%
COc1ccc(-c2cc(-c3ccccc3)nc(SCC(=O)Nc3ncc(C)s3)c2C#N)cc1 | 9.2µM* | 1.7% | 0.3% | 23.3% | i | 9.4%
